Where “and” joins values, the source holds several entries; their conditions need not be identical. Equal values may be shown once. Records with an inconclusive call do not appear. Some compounds were tested as several samples or in several runs, with calls that do not always agree. Calls of active or inactive are those of the source. Calls follow the shape of the dose curve; as a rule, active = well fitted inhibition curve with a large enough effect; inconclusive = small, poorly fitted or top-dose-only effect; inactive = flat fitted curve, though single readings scatter. Peptide text beside a SMILES is read from it.
% is scaled to controls: 0 for no effect and ±100 for the full control effect; potency is read from the fitted curve at half-maximal effect.

For the first test, the system named is CRL-7250. Kind of test: Cytotoxic Profiling of Annotated Libraries Using Quantitative High-Throughput Screening (AID 1296008). Also: nearly all actives have a fitted effect of over 60% in size. Particulars: Five cell lines viability, CellTiter-Glo ATP luminescence, 48-72 h; max response: active compounds read low. The method in brief:
(§1)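 Compounds were pin-transferred onto cells and incubated 48 or 72 hr at 37 degree Celsius, 95% humidity. CellTiter-Glo was added, plates sat 10 min at room temperature, then ATP-coupled luminescence was imaged as the viability read-out.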
For orientation: Cellular ATP, detected with luciferase, serves as a proxy for viable cell number.
For the compound `O=C(NCC1CCCCN1)c1cc(OCC(F)(F)F)ccc1OCC(F)(F)F` (stereo not drawn), the max response was -77.3% (inactive) and the call was inactive.

With `CC(=O)NC[C@H]1CN(c2ccc(N3CCOCC3)c(F)c2)C(=O)O1`, the max response was -4.05% (inactive) and the result was inactive.

For the compound `Clc1ccc(C(Cn2ccnc2)OCc2ccsc2Cl)c(Cl)c1` (stereo not drawn), the max response was 1.94% (inactive) and the call was inactive.

Regarding `CN(C)C(=O)COC(=O)Cc1ccc(OC(=O)c2ccc(N=C(N)N)cc2)cc1`, the compound was classed as inactive.

On to `COc1cc(C(C)=O)ccc1OCCCN1CCC(c2noc3cc(F)ccc23)CC1`, for which the max response was -1.04% (inactive) and the compound was classed as inactive.

Consider `O=C(O)CCNC(=O)c1ccc(N=Nc2ccc(O)c(C(=O)O)c2)cc1`, for which the max response was -3.32% (inactive) and the call was inactive.

On to `CCC[C@@H]1C[C@@H](C(=O)N[C@@H]([C@H]2O[C@H](SC)[C@H](O)[C@@H](O)[C@H]2O)[C@@H](C)O)N(C)C1`, for which the max response is -16.2% (inactive) and the compound was called inactive.

Consider `Cc1nc(-c2ccc(OCC(C)C)c(C#N)c2)sc1C(=O)O`, for which the max response was 2.28% (inactive) and the compound was called inactive.

Consider `CC1(C)CCC(C)(C)c2cc(NC(=O)c3ccc(C(=O)O)cc3)ccc21`, for which the max response was 0.132% (inactive).

For the compound `Cc1cc2cc3c(C)cc(=O)oc3c(C)c2o1`, the max response was 4.53% (inactive) and -2.29% (inactive).

With `CN(c1nccc(=O)[nH]1)C1CCN(c2nc3ccccc3n2Cc2ccc(F)cc2)CC1`, the max response is -35.3% (inactive) and -24.5% (inactive); the compound was called inactive.

With `CCCS(=O)c1ccc2nc(NC(=O)OC)[nH]c2c1` (stereo not drawn), the Potency was 21.1 µM (active) and the max response is -27.5% (inactive).

Take `Clc1ccc(C(Cn2ccnc2)OCc2c(Cl)cccc2Cl)c(Cl)c1` (stereo not drawn): the max response is -2.52% (inactive) and the compound was classed as inactive.

`Cc1ccc(C)c(OCCCC(C)(C)C(=O)O)c1`: the max response is -2.44% (inactive) and the call was inactive.

Consider `CC(C)[C@H](N)C(=O)OCCOCn1cnc2c(=O)[nH]c(N)nc21`, for which the max response was -3.66% (inactive) and 1.07% (inactive).

As for `Clc1ccc(C(Cn2ccnc2)OCc2ccc(Sc3ccccc3)cc2)c(Cl)c1` (stereo not drawn), the max response was -3.19% (inactive) and the compound was classed as inactive.

On to `Cc1ncc([N+](=O)[O-])n1CC(C)O` (stereo not drawn), for which the max response is -19.5% (inactive) and the call was inactive.

In the case of `Cc1c(C(=O)NN2CCCCC2)nn(-c2ccc(Cl)cc2Cl)c1-c1ccc(Cl)cc1`, the max response is -1.95% (inactive) and the result was inactive.

Turning to `Cn1c(NCCN(CCO)CCCc2ccc([N+](=O)[O-])cc2)cc(=O)n(C)c1=O`, the max response is -8.35% (inactive) and the compound was called inactive.

In the case of `COc1ccc2cc([C@H](C)C(=O)O)ccc2c1`, the max response is -17% (inactive) and 0.0913% (inactive) and -30.7% (inactive).

In the case of `CS(=O)(=O)OCCCCOS(C)(=O)=O`, the max response was -2.55% (inactive) and the compound was classed as inactive.

As for `COc1cc2nc(N3CCN(C(=O)C4CCCO4)CC3)nc(N)c2cc1OC` (stereo not drawn), the max response is -10.4% (inactive) and the result was inactive.

For `COC1=C(OC)C(=O)C(CCCCCCCCCCO)=C(C)C1=O`, the max response is -2.47% (inactive) and the call was inactive.

Turning to `COc1ccc(C2(C#N)CCC(C(=O)O)CC2)cc1OC1CCCC1` (stereo not drawn), the result was inactive.

Turning to `COC(=O)[C@H](Cc1ccccc1)NC(=O)[C@@H](N)CC(=O)O` (H-Asp-Phe-OMe), the max response was 3.9% (inactive) and the result was inactive.

In a further test the test system is HEK293. Described as above. Particulars: Five cell lines viability, CellTiter-Glo ATP luminescence, 48-72 h; max response: active compounds read low. The method in brief: as §1
`CCN(CCO)CCCC(C)Nc1ccnc2cc(Cl)ccc12` (stereo not drawn): the max response was 2.34% (inactive) and the compound was classed as inactive.

Turning to `CC1=C(C)C(=O)C(C(CCCCCC(=O)O)c2ccccc2)=C(C)C1=O` (stereo not drawn), the max response is -12.9% (inactive) and the call was inactive.

Regarding `CC(=O)Nc1ccc(O)cc1`, the max response is 1.48% (inactive) and the call was inactive.

In the case of `Cc1cc2c(s1)Nc1ccccc1N=C2N1CCN(C)CC1`, the max response is 0.773% (inactive) and the compound was called inactive.

As for `CC1=C(C(=O)O)N2C(=O)[C@@H](NC(=O)[C@H](N)C3=CCC=CC3)[C@H]2SC1`, the max response is -32.9% (inactive) and the compound was classed as inactive.

As to `COC(=O)N[C@H](C(=O)N[C@@H](Cc1ccccc1)[C@@H](O)CN(Cc1ccc(-c2ccccn2)cc1)NC(=O)[C@@H](NC(=O)OC)C(C)(C)C)C(C)(C)C`, the max response is -5.2% (inactive) and the call was inactive.

Turning to `CCN(CC)C(=S)SSC(=S)N(CC)CC`, the Potency was 59 nM (active) and 313 nM (active) and 841 nM (active).

For the compound `CCC1=C(C)CN(C(=O)NCCc2ccc(S(=O)(=O)NC(=O)NC3CCC(C)CC3)cc2)C1=O` (stereo not drawn), the compound was called inactive.

Regarding `CN(C)c1ccc(O)c2c1C[C@H]1C[C@H]3[C@H](N(C)C)C(=O)C(C(N)=O)=C(O)[C@@]3(O)C(=O)C1=C2O`, the max response is -11.2% (inactive).

In the case of `O=C(NC(Cc1cc(=O)[nH]c2ccccc12)C(=O)O)c1ccc(Cl)cc1` (stereo not drawn), the max response was -6.76% (inactive) and -6.81% (inactive).

`O=C(NCC1CCCCN1)c1cc(OCC(F)(F)F)ccc1OCC(F)(F)F` (stereo not drawn): the max response is -82.7% (inactive).

`CC(=O)NC[C@H]1CN(c2ccc(N3CCOCC3)c(F)c2)C(=O)O1`: the Potency is 13.2 µM (active).

For `CN(C)C(=O)COC(=O)Cc1ccc(OC(=O)c2ccc(N=C(N)N)cc2)cc1`, the max response was 2.71% (inactive) and the result was inactive.

On to `COc1cc(C(C)=O)ccc1OCCCN1CCC(c2noc3cc(F)ccc23)CC1`, for which the max response is -12.6% (inactive).

Turning to `O=C(O)CCNC(=O)c1ccc(N=Nc2ccc(O)c(C(=O)O)c2)cc1`, the max response is -9.94% (inactive) and 3.93% (inactive).

Consider `CCC[C@@H]1C[C@@H](C(=O)N[C@@H]([C@H]2O[C@H](SC)[C@H](O)[C@@H](O)[C@H]2O)[C@@H](C)O)N(C)C1`, for which the max response is -5.82% (inactive) and -16.1% (inactive).

For the compound `Cc1nc(-c2ccc(OCC(C)C)c(C#N)c2)sc1C(=O)O`, the max response is -1.16% (inactive) and -8.21% (inactive).

As for `CC1(C)CCC(C)(C)c2cc(NC(=O)c3ccc(C(=O)O)cc3)ccc21`, the max response is 2.4% (inactive) and the compound was called inactive.

As to `Cc1cc2cc3c(C)cc(=O)oc3c(C)c2o1`, the max response was -0.492% (inactive) and the outcome was inactive.

As to `CN(c1nccc(=O)[nH]1)C1CCN(c2nc3ccccc3n2Cc2ccc(F)cc2)CC1`, the max response is -109% (inactive) and 0.851% (inactive) and -12.1% (inactive).

On to `CCCS(=O)c1ccc2nc(NC(=O)OC)[nH]c2c1` (stereo not drawn), for which the Potency was 23.7 µM (active).

Take `Clc1ccc(C(Cn2ccnc2)OCc2c(Cl)cccc2Cl)c(Cl)c1` (stereo not drawn): the Potency was 7.5 µM (active).

In the case of `Cc1ccc(C)c(OCCCC(C)(C)C(=O)O)c1`, the max response was 4.9% (inactive) and 0.17% (inactive).

Consider `CC(C)[C@H](N)C(=O)OCCOCn1cnc2c(=O)[nH]c(N)nc21`, for which the max response is 4.44% (inactive) and the compound was classed as inactive.

`Clc1ccc(C(Cn2ccnc2)OCc2ccc(Sc3ccccc3)cc2)c(Cl)c1` (stereo not drawn): the Potency is 26.4 µM (active) and the result was inactive.

With `Cc1ncc([N+](=O)[O-])n1CC(C)O` (stereo not drawn), the max response is 3.63% (inactive) and the compound was called inactive.

On to `Cc1c(C(=O)NN2CCCCC2)nn(-c2ccc(Cl)cc2Cl)c1-c1ccc(Cl)cc1`, for which the Potency was 26.4 µM (active).

With `Cn1c(NCCN(CCO)CCCc2ccc([N+](=O)[O-])cc2)cc(=O)n(C)c1=O`, the outcome was inactive.

`COc1ccc2cc([C@H](C)C(=O)O)ccc2c1`: the max response is 0.939% (inactive) and the compound was classed as inactive.

As for `CS(=O)(=O)OCCCCOS(C)(=O)=O`, the max response is -5.94% (inactive) and the call was inactive.

With `COc1cc2nc(N3CCN(C(=O)C4CCCO4)CC3)nc(N)c2cc1OC` (stereo not drawn), the max response is -14.3% (inactive) and 0.884% (inactive).

For the compound `COC1=C(OC)C(=O)C(CCCCCCCCCCO)=C(C)C1=O`, the Potency was 23.7 µM (active).

With `COc1ccc(C2(C#N)CCC(C(=O)O)CC2)cc1OC1CCCC1` (stereo not drawn), the max response was 4.74% (inactive) and the call was inactive.

On to `COC(=O)[C@H](Cc1ccccc1)NC(=O)[C@@H](N)CC(=O)O` (H-Asp-Phe-OMe), for which the max response is -5.62% (inactive) and -7.54% (inactive).

These data come from PubChem BioAssay (NCATS).
